NALP3 yeast inh: NALP3 inflammasome inhibitors in reconstituted yeast, primary screen, luminescence, uHTS. inhibition, % at 10 µM. 330,000 compounds, 0.39% hits. Yeast reconstituted NLRP3/ASC/caspase-1, beta-gal luminescence, 24 h. AID 2825, 2010;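 active = inhibition of 50% or more; inactive = inhibition below 50%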
tim10-1 inh: growth inhibitors of tim10-1 mutant yeast, primary screen, luminescence, uHTS; AID 463190, 2010; 330,000 compounds, 2.2% hits; inhibition, % at 20 µM; S. cerevisiae tim10-1 ts strain growth, BacTiter-Glo, 24 h;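 active = inhibition of at least 40%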;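 also: mutant grown at 25 °C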
tim23-1 inh: growth inhibitors of tim23-1 mutant yeast, primary screen, luminescence, uHTS. 330,000 compounds, 1.3% hits. AID 463212, 2010. inhibition, % at 20 µM. S. cerevisiae tim23-1 growth, BacTiter-Glo luminescence, 24 h;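 active = growth inhibition of the mutant yeast at or above 50%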;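 also: temperature-sensitive mutant grown at 25 °C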
TIM10 inh: growth inhibitors of isogenic TIM10 control yeast, primary screen, counter-screen for tim10-1 yeast inhibitor project, luminescence, uHTS; 330,000 compounds, 1.4% hits; S. cerevisiae TIM10 strain growth, BacTiter-Glo luminescence, 24 h; inhibition, % at 10 µM;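 active = inhibition of 40% or more at the single tested concentration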;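 also: wild-type TIM10 isogenic control strain grown at permissive 25 °C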
V-ATPase pHluor: regulators of yeast V-ATPase proton pumping, primary screen, pHLuorin cytosolic pH fluorescence | S. cerevisiae | response, % at 10 µM | 350,000 compounds, 0.37% hits | AID 504577, 2011; in the data active = response mostly above about 7.3%, no sharp cut-off; inactive = mostly below about 5.4%; also: actives read high
NALP1 yeast inh: NALP1 inflammasome inhibitors in reconstituted yeast, colorimetric, S. cerevisiae, triplicate retest; S. cerevisiae NALP1/ASC/caspase-1 growth, X-gal OD620, 72 h; inhibition, % at 10 µM; 280,000 compounds, 0.61% hits; in the data active = inhibition mostly above about 24%, no sharp cut-off; inactive = mostly below about 32%
tim10-1 confirm: growth inhibitors of tim10-1 mutant yeast, confirmation, single concentration, luminescence, S. cerevisiae; inhibition, % at 20 µM; AID 463213, 2010; shares compounds with tim10-1 inh; 7,400 compounds, 56% hits; S. cerevisiae tim10-1 ts strain growth, BacTiter-Glo, 24 h;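 active = inhibition of yeast growth at or above a set limit in either of two repeat tests at 20 µM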;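 also: tim10-1 mutant grown at permissive 25 °C to find synthetic lethal compounds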
Numbers stand for hits; n = inactive; x = not tested or not shown. Shown are actives, neighbours in structure and some others; about 4.2% of the full set was active somewhere.

SMILES	NALP3 yeast inh	tim10-1 inh	tim23-1 inh	TIM10 inh	V-ATPase pHluor	NALP1 yeast inh	tim10-1 confirm
CCOc1cc(/C=N/NC(=O)CN2CCOCC2)ccc1OCc1ccc(Cl)cc1	n	41.8	n	n	n	n	n
Cn1c(SC2=CS(=O)(=O)c3ccccc32)nc2ccccc21	n	44	n	n	n	n	n
Fc1ccccc1CNCCC(Cc1ccccc1)c1ccc2c(c1)OCO2 (stereo unspecified)	n	47	n	n	n	n	n
CCc1ccc(/C=C2/C(=O)N(C)C(=S)N2CC(=O)OC)s1	n	43	n	n	n	n	44
O=C(N/N=C/c1ccc([N+](=O)[O-])o1)c1cc(-c2cccc(Br)c2)nc2ccccc12	n	44.5	n	n	n	n	n
O=C(c1cc(-c2ccco2)nn1-c1cccc(Cl)c1)N1CCCCC1	n	46.4	n	n	n	n	n
COc1ccccc1-c1ccc(SCc2ccc(F)cc2)nn1	n	n	n	n	n	n	x
O=[N+]([O-])c1cc(Br)c(OCc2nnc(-c3ccccc3)o2)c(Br)c1	n	n	n	n	n	n	x
S=C(NCc1ccc(Cl)cc1)Nc1ccc(Cl)cc1Cl	n	n	n	n	n	n	x
COc1ccccc1/C=C1\SC(=S)N(CCC(=O)N2CCCCC2CCO)C1=O (stereo unspecified)	n	42	n	n	n	n	n
Cc1onc(-c2ccccc2)c1C(=O)Nc1sc2c(c1C#N)CCC2	n	40.8	n	n	n	n	41.6
Oc1ccc(/C=N/N=C(c2ccccc2)c2ccccc2)c(O)c1O	x	x	x	x	n	n	x
CCC(C)NS(=O)(=O)c1cc2c3c(c1)CCC(=O)N3CCC2 (stereo unspecified)	n	n	n	n	n	n	x
Cc1ccc(-c2csc(N3CCN(CCCn4c(-c5ccncc5)nc5ccccc54)CC3)n2)cc1	n	40	n	n	n	n	n
COc1cc(-c2nc3cc(C)ccn3c2NC2CCCCC2)ccc1-c1ccc(C(C)=O)cc1	n	40	n	n	n	x	n
Cc1sc(NC(=O)c2cc(-c3ccccc3)nc3ccccc23)c(C(N)=O)c1C	n	41.3	n	n	n	n	n
Cc1cc(Nc2nc(Cl)c(Cl)cc2Cl)n(-c2ccccc2)n1	n	45	n	n	n	x	34
Cc1ccc(NC(=O)CSc2n[nH]c(-c3ccco3)n2)cc1	n	n	n	n	n	n	x
CCOC(=O)c1ccc(NC(=O)Cc2coc3cc4c(cc23)CCC4)cc1	n	n	n	n	n	n	x
NNC(=O)c1ccc(Cn2cc(Cl)cn2)o1	n	n	n	n	n	n	x
CC(=O)NC(Cc1ccc(C)cc1)C(=O)NC1CCN(C(=O)c2ccc([N+](=O)[O-])cc2)CC1 (stereo unspecified)	n	n	n	n	n	n	x
Cc1ccc(NC(=O)c2ccc([N+](=O)[O-])o2)c(C)c1	n	40.2	n	n	n	n	53.0
COc1cccc(/C=N/n2c(C)nc3ccccc32)c1OC	n	43.7	n	n	n	n	n
Clc1ccccc1CSc1cc2c(nn1)-c1ccccc1CC2	n	n	n	n	n	n	x
CCOc1ccccc1NC(=O)C1CCN(C(=O)NCc2ccccc2)CC1	n	n	n	n	n	n	x
SMILES	NALP3 yeast inh	tim10-1 inh	tim23-1 inh	TIM10 inh	V-ATPase pHluor	NALP1 yeast inh	tim10-1 confirm
CC1CCN(c2oc(-c3ccc(F)cc3)nc2C#N)CC1	n	99	n	n	n	n	n
Cc1c(C(=O)N2CCN(c3ccc(C(F)(F)F)cn3)CC2)oc2ccccc12	n	41	n	n	n	n	37
Cc1cc(N2CCC(C(=O)NC3CC3)CC2)nc(-c2ccccc2)n1	n	n	n	n	n	n	x
COc1ccc(C)cc1NC(=O)C(=O)N/N=C(\C)CC(=O)Nc1cccnc1	n	n	n	n	n	n	x
Cc1ccc2cccnc2c1N	n	n	n	n	n	n	x
O=C(Nc1ccc(Cl)cn1)C1C(c2ccccc2)C1(Cl)Cl (stereo unspecified)	n	46.2	n	n	n	n	33.6
CCC1CCCCN1S(=O)(=O)c1ccc(NC(=O)c2nc(S(C)(=O)=O)ncc2Cl)cc1 (stereo unspecified)	n	54	n	n	n	n	n
CN(C)c1ccccc1C(=O)N1CCCC(C(=O)c2ccc3ccccc3c2)C1 (stereo unspecified)	n	n	n	n	n	n	x
O=c1cc(-c2ccccc2)n(S(=O)(=O)c2ccccc2)o1	n	n	n	n	n	n	x
O=C(CNc1ccc2ccccc2c1)N/N=C/c1ccc([N+](=O)[O-])o1	n	47.3	n	n	n	n	41.2
COc1ccc(CC(=O)O/N=C(\N)c2ccccn2)cc1OC	n	n	n	n	n	n	x
Cc1ccc(NC2CCCN(C(=O)c3cc(C(C)C)[nH]n3)C2)cc1C (stereo unspecified)	n	n	n	n	n	n	x
CCCN(CCC)c1ncnc2nc[nH]c12	n	45	n	n	n	n	n
Cc1sc2ncnc(SCC(=O)N3CCC(c4noc5ccc(F)cc45)CC3)c2c1C	n	50	n	n	n	n	n
CCOC(=O)C1=C(CSc2nc(-c3ccncc3)ccc2C#N)OC(N)=C(C#N)C1c1cccnc1 (stereo unspecified)	n	n	n	n	n	n	x
O=C(CCSc1ccc(Cl)cc1)NCc1ccccn1	n	n	n	n	n	n	x
CC1CC2=C(NC(=S)NC2c2ccc(F)cc2)/C(=C/c2ccc(F)cc2)C1 (stereo unspecified)	n	45.6	n	n	n	n	n
CCCc1cc(-c2nc(N)ncc2-c2csc(C)n2)c(O)cc1OC	n	43	n	n	n	n	n
COc1ccccc1-c1cc(C(F)(F)F)nc(S(=O)(=O)CCCC(=O)N2CCOCC2)n1	n	40	n	n	n	n	n
CCOC(=O)C1CCCN(C2CC(=O)N(c3ccc(C(C)C)cc3)C2=O)C1 (stereo unspecified)	n	42.0	n	n	n	n	29.9
Cc1ccc(N(Cc2ccc(C(=O)Nc3c(C)n(C)n(-c4ccccc4)c3=O)cc2)S(C)(=O)=O)cc1C	n	n	n	n	n	n	x
Cc1ccc(NC(=S)N(CCN2CCOCC2)Cc2ccccc2F)cc1Cl	n	n	n	n	n	n	x
Cc1ccc(Sc2ncnc3onc(C)c23)cc1	n	41	n	n	n	n	n
CC1(C)Cc2ccccc2C(C(=O)c2ccccc2)=N1	n	n	n	n	n	n	x
CCOc1ccccc1NC(=O)CCSc1nc2n[nH]c(C)c2c(=N)n1-c1ccccc1Cl	n	n	n	n	n	n	x
Nc1nc(SCc2ccccc2)c2ncn(CCO)c2n1	x	x	x	x	n	x	x

Bioassay records as filed in PubChem BioAssay.
